# Experimental data published in PubChem BioAssay (Tox21).
# “And” between values parts separate entries of the source, which are not always exact repeats. Identical values can stand only once. Results filed as inconclusive are left out. Where a call stands in place of a potency, no number is given. Some compounds were tested as several samples or in several runs, with calls that do not always agree. The source made the active and inactive calls. Unless noted, calls follow the shape of the full dose curve.
# Columns and labels:
# [1] = qHTS assay to identify small molecule agonists of the vitamin D receptor (VDR) signaling pathway - cell viability counter screen (AID 743224; active = well fitted curve in the direction sought with a large enough effect in the repeat runs; an effect the other way counts as inactive or inconclusive; also: nearly all actives have a fitted effect of over 50% in size; also: potency is read from the fitted curve at half-maximal effect)
# Summary of the method: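 Compounds were pin-transferred onto VDR-bla cells plated 4 h earlier; following 16 h incubation at 37C, cell viability was quantified by CellTiter-Glo luminescence after 30 min at room temperature.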
# [2] = qHTS assay to identify small molecule antagonists of the vitamin D receptor (VDR) signaling pathway - cell viability counter screen (AID 743225; active = well fitted curve in the direction sought with a large enough effect in the repeat runs; an effect the other way counts as inactive or inconclusive; also: nearly all actives have a fitted effect of over 50% in size)
# Summary of the method: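 VDR-bla HEK 293T cells, 4 h pre-incubation at 37C, then compound plus 1-alpha,25-dihydroxyvitamin D3 (3 nM final) for 16 h. After the beta-lactamase FRET read, CellTiter-Glo was added to the same wells; luminescence after 30 min at room temperature.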
# [3] = qHTS assay to identify small molecule agonists of the NFkB signaling pathway - cell viability counter screen (AID 1159515); also: series mostly up to about 61 µM; nearly all actives have a fitted effect of over 55% in size
# Summary of the method: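 Parallel cytotoxicity counter screen in ME-180 cells carrying an NFkB-response-element beta-lactamase reporter, 2,000 cells/well. Compound exposure lasted 5 hr at 37 C, 5% CO2. Cell viability was quantified by CellTiter-Glo luminescence.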
# [4] = qHTS assay to identify small molecule agonists of the endoplasmic reticulum stress response signaling pathway (AID 1159516; active = well fitted activation curve with a large enough effect in the signal ratio in the repeat runs, not every such curve was filed as active; the % refers to the signal ratio)
# Summary of the method: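 Using a HeLa line with an ESRE-driven beta-lactamase gene, agonist activity was measured by FRET substrate fluorescence (460 and 530 nm emission) after cells were treated with compounds for 5 hr at 37 C and 5% CO2.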
# [5] = qHTS assay to identify small molecule agonists of the endoplasmic reticulum stress response signaling pathway - cell viability counter screen (AID 1159517);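 also: HeLa cells carrying an ER stress response element beta-lactamase reporter; series mostly up to about 61 µM; nearly all actives have a fitted effect of over 50% in size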
# Summary of the method: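 After overnight attachment, ESRE-bla HeLa cells were treated with Tox21 library compounds for 5 hr. CellTiter-Glo luminescence, read 30 min post-addition at room temperature, reported viability.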
# [6] = qHTS assay to identify small molecule antagonists of the retinoid-related orphan receptor gamma (ROR-gamma) signaling pathway - cell viability counter screen (AID 1159520; active = well fitted curve in the direction sought with a large enough effect in the repeat runs; an effect the other way counts as inactive or inconclusive; also: nearly all actives have a fitted effect of over 50% in size)
# Summary of the method: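 Cytotoxicity was read from cellular ATP (CellTiter-Glo luminescence) after 16 hr at 37 C with 1 uM doxycycline induction. The inducer was added 2 hr after compound transfer to Tet-on ROR gamma CHO cells.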
# [7] = qHTS assay to identify small molecule agonists of the AP-1 signaling pathway (AID 1159526)
# [8] = biological target: Retinoic acid receptor RXR-alpha (Homo sapiens) (UniProt P19793); assay: qHTS assay to identify small molecule agonists of the RXR signaling pathway (AID 1159527); also: nearly all actives have a fitted effect of over 35% in size; also: potency is read from the fitted curve at half-maximal effect
# Summary of the method: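 GeneBLAzer RXR-alpha-UAS-bla HEK 293T cells in medium with 2% charcoal-stripped FBS, pre-incubated 5 hr at 37 C, then exposed to compounds 16 hr. Beta-lactamase reporter read by FRET substrate, 2 hr room temperature, 460/530 nm emission.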
# [9] = qHTS assay to identify small molecule agonists of the AP-1 signaling pathway - cell viability counter screen (AID 1159525); also: nearly all actives have a fitted effect of over 55% in size
# Summary of the method: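 Intracellular ATP by Cell Titer Glo luminescence (30 min, RT) in the same ME-180 AP-1-bla wells after the 5 h compound exposure at 37 °C. Normalised to tetra n-octyl ammonium bromide and DMSO controls.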
# [10] = biological target: Nuclear receptor ROR-gamma (Homo sapiens) (UniProt P51449); assay: qHTS assay to identify small molecule antagonists of the retinoid-related orphan receptor gamma (ROR-gamma) signaling pathway (AID 1159521; active = well fitted curve in the direction sought with a large enough effect in the repeat runs; an effect the other way counts as inactive or inconclusive)
# Summary of the method: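 Tet-on RORγ CHO cells carrying a ROR response element–luciferase reporter were pretreated with compounds for 2 h, then induced with 1 uM (final) doxycycline hyclate for 16 h at 37 C. Antagonism was read as decreased ONE-Glo luminescence.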
# Retinoic acid receptor RXR-alpha (Homo sapiens), sequence (P19793 whole entry, looked up): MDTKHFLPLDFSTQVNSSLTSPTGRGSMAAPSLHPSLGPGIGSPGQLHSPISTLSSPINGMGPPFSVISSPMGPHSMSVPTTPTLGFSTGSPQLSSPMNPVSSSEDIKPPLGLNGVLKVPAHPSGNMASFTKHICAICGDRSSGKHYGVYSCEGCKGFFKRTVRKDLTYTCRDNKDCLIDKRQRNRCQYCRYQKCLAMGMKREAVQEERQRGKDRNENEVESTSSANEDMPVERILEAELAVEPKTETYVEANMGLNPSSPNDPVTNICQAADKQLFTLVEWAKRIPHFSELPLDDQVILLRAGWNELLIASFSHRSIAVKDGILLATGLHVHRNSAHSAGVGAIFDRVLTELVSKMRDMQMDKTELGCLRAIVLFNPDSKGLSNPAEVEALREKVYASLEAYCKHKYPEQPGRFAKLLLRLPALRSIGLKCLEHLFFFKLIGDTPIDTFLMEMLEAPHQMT
SMILES,Potency [1],Potency [2],Potency [3],Potency [4],Potency [5],Potency [6],Potency [7],Potency [8],Potency [9],Potency [10]
FC(F)(F)C(Cl)Br (configuration not stated),inactive,inactive,inactive,inactive,inactive,inactive,inactive,inactive,,
CC(C)[C@@H]1CC[C@@H](C)CC1=O,inactive,inactive,inactive,inactive,inactive,inactive,inactive,inactive,inactive,
NCCN,inactive,inactive,inactive,inactive,inactive,inactive,inactive,inactive,,
CCCCCC1C(=O)CCC1CC(=O)OC (configuration not stated),inactive,,inactive,inactive,inactive,inactive,inactive,inactive,inactive,
C=C[Si](OCCOC)(OCCOC)OCCOC,inactive,inactive,inactive,inactive,inactive,inactive,inactive,inactive,inactive,
Nc1ccc2c(c1)C(=O)c1ccccc1C2=O,inactive,inactive,inactive,inactive,inactive,,inactive,inactive,,inactive
CC(=O)OC(C)C,inactive,inactive,inactive,inactive,,inactive,inactive,inactive,inactive,inactive
Cc1ccc2c(c1)C(=O)OC2=O,inactive,inactive,inactive,inactive,inactive,inactive,inactive,inactive,inactive,
C=CC(C)(O)CCC=C(C)C (configuration not stated),inactive,inactive,inactive,inactive,inactive,inactive,inactive,,inactive,
CC(=O)O[C@]1(C(C)=O)CC[C@H]2[C@@H]3C=C(Cl)C4=CC(=O)CC[C@]4(C)[C@H]3CC[C@@]21C,43.6 µM (active) and inactive,inactive,inactive,inactive,inactive,inactive,,,inactive,
COC(=O)CC(=O)OC,inactive,inactive,inactive,inactive,inactive,inactive,inactive,inactive,,
CC1(C)O[C@@H]2C[C@H]3[C@@H]4C[C@H](F)C5=CC(=O)C=C[C@]5(C)[C@@]4(F)[C@@H](O)C[C@]3(C)[C@]2(C(=O)CO)O1,inactive,inactive,inactive,inactive,inactive,inactive,inactive,,,
CCCOCCO,inactive,inactive,inactive,inactive,inactive,inactive,inactive,inactive,,
[Na+],inactive,inactive,inactive,inactive,inactive,inactive,inactive,inactive,inactive,
Cc1ccc(S(=O)(=O)O)cc1C,inactive,inactive,inactive,inactive,inactive,inactive,inactive,inactive and 9.77 µM (active),inactive,
c1ccc2c(c1)[nH]c1ccccc12,inactive,inactive,inactive,inactive,inactive,inactive,inactive,inactive,inactive,
ClC/C=C/CCl,inactive,inactive,inactive,inactive,inactive,inactive,inactive,inactive,inactive,
CC(C)(C)c1cccc(C(C)(C)C)c1O,inactive,inactive,inactive,inactive,inactive,inactive,inactive,,inactive,
C1CN(SSN2CCOCC2)CCO1,inactive,inactive,inactive,inactive,inactive,,,,inactive,
Oc1ccc(C(c2ccc(O)cc2)C(Cl)(Cl)Cl)cc1,,,inactive,inactive,inactive,inactive,inactive,,,
CCCCCC=O,inactive,inactive,inactive,inactive,inactive,inactive,inactive,inactive,,
CC(=O)[C@@]1(O)CC[C@H]2[C@@H]3C[C@H](C)C4=CC(=O)C=C[C@]4(C)[C@@]3(F)[C@@H](O)C[C@@]21C,inactive,inactive,inactive,inactive,inactive,inactive,inactive,inactive,,
